Compounds with a hit are over-represented: about 7.9% of the library has one in this group of screens.
SW480 rereplic: inducers of DNA re-replication in SW480 colon cancer cells | SW480 DNA re-replication, Hoechst DNA content imaging, 48 h | Potency, µM (doses to about 46.1 µM), inactives show at the highest dose re-replication activation, most hits filed as activators | hit rate 1.8% among 340,000 | AID 624297; also: % of control where 0% means no effect; nearly all actives have a fitted effect of over 55% in size
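Treated cells incubate 48 hr (37 C, 5% CO2), are stained 40 min with Hoechst, and nuclear fluorescence is enumerated; a rise in nuclei with high DNA signal marks re-replication.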
HT1080 IDH1KD tx: kills HT-1080 cells with IDH1 knockdown. hit rate 2% among 360,000. HT-1080 IDH1 knockdown viability, ATP luminescence, 48 h. Potency, µM (doses to about 46.1 µM), for the others: top-dose activity, negative = toxicity, usual class: cytotoxic;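 also: 0% = DMSO wells and -100% = cell-free medium wells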
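% activity derives from luminescence (CellTiter-Glo), normalised to DMSO and no-cell wells. HT-1080-IDH1KD cells, 750/well, had 48 h compound exposure at 37 °C.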
MCF10A rereplic: inducers of DNA re-replication in MCF 10A breast cells | AID 624296 | hit rate 2.9% among 350,000 | Potency, µM (top dose mostly 46.1 µM), inactives show at the top dose activity, positive = re-replication, hits mostly activators | MCF 10A DNA re-replication, Hoechst nuclear intensity, 48 h; also: % of control where 0% means no effect; nearly all actives have a fitted effect of over 50% in size
HT1080NT lethal: kills 2HG-producing HT-1080-NT fibrosarcoma cells; HT-1080-NT fibrosarcoma viability, CellTiter-Glo ATP luminescence, 48 h; Potency, µM (doses to about 46.1 µM), without a hit: at the top dose activity, negative = less viability, usual class: cytotoxic; hit rate 1.6% among 360,000; AID 686970;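 also: NT is the 2HG producing partner of a matched IDH1 knockdown line; 0% = DMSO-treated cells and -100% = media-only wells without cells; nearly all actives have a fitted effect of over 55% in size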
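HT-1080-NT; 750 cells/well; 5% FBS RPMI; 48 h compound, 37 degrees C; CellTiter-Glo luminescence; curve fitting and curve-class assignment.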
KB-3-1 tox: kills parental KB-3-1 adenocarcinoma cells; KB-3-1 viability, CellTiter-Glo ATP luminescence, 72 h; Potency, µM (top dose mostly 46.1 µM), most hits filed as cytotoxic; hit rate 1.4% among 400,000; AID 1347075; also: % is scaled to controls: 0 for no effect and ±100 for the full control effect; nearly all actives have a fitted effect of over 60% in size
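Here the drug-naive KB-3-1 line serves as comparator for MDR sub-line selectivity; cells received compound titrations, 72 h at 37 °C, then CellTiter-Glo readout.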
KB-V1 cytotox: KB-V1 MDR subline cytotoxicity. KB-V1 MDR cells viability, CellTiter-Glo, 72 h. Potency, µM (highest dose often 46.1 µM), usual class: cytotoxic. hit rate 3.4% among 400,000. AID 1347076; also: % is scaled to controls: 0 for no effect and ±100 for the full control effect; nearly all actives have a fitted effect of over 60% in size
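Cytotoxicity via CellTiter-Glo luminescence after 72 h compound exposure at 37 degrees C. Cells: drug-selected KB-V1 line, DMEM phenol-red free plus 10% FBS. Compounds tested at multiple concentrations; normalized data fitted to concentration-effect curves.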
The depositor's hits bear a star. Calls follow the shape of the dose curve; as a rule, active = well fitted curve in the direction sought with a large enough effect; inconclusive = small, poorly fitted or top-dose-only effect, or another doubt; inactive = no such curve, though single readings can be large; an effect the other way counts as inactive or inconclusive. Potency is read from the fitted curve at half-maximal effect.

`Cc1ccc(C)c(NC(=O)c2ccccc2NS(=O)(=O)c2cc([N+](=O)[O-])ccc2C)c1` gave SW480 rereplic -14.5%, HT1080 IDH1KD tx 13µM*, MCF10A rereplic 14.1%, HT1080NT lethal 10.3µM*, KB-3-1 tox 20.6µM* and KB-V1 cytotox inactive.
`CNC(=O)COC(=O)/C=C/c1cn(-c2ccccc2)nc1-c1ccc(C)o1` gave SW480 rereplic -1.2%, HT1080 IDH1KD tx 0.1%, MCF10A rereplic 10.6%, HT1080NT lethal 3.3%, KB-3-1 tox inactive and KB-V1 cytotox inactive.
Screening N/C(=N\OC(=O)c1ccccc1)C(C(=O)NOC(=O)c1ccccc1)C1CCCCC1 (stereo not given) returned SW480 rereplic inconclusive, HT1080 IDH1KD tx inconclusive, MCF10A rereplic inconclusive, HT1080NT lethal inconclusive, KB-3-1 tox 23.1µM* and KB-V1 cytotox inconclusive.
C=C1CC[C@H](O)C/C1=C/C=C1\CCC[C@]2(C)[C@@H]([C@H](C)CCCC(C)(C)O)CC[C@@H]12 was read as SW480 rereplic 8.6% and MCF10A rereplic 10.6µM*.
For c1ccc(OCc2nn3c(-c4cccnc4)nnc3s2)cc1 the results were SW480 rereplic -2.1%, HT1080 IDH1KD tx 0.6%, MCF10A rereplic 5.0%, HT1080NT lethal 2.5%, KB-3-1 tox inactive and KB-V1 cytotox inactive.
`COc1cc(NC(=O)c2ccc(F)cc2)c(OC)cc1Cl` gave SW480 rereplic -11.7%, HT1080 IDH1KD tx -10.9%, MCF10A rereplic 8.7%, HT1080NT lethal -5.9%, KB-3-1 tox inactive and KB-V1 cytotox inactive.
COc1ccc(F)cc1CSc1nnnn1-c1ccc(O)cc1 was read as SW480 rereplic 9.5%, HT1080 IDH1KD tx -24.0%, MCF10A rereplic 12.9%, HT1080NT lethal -28.8%, KB-3-1 tox inactive and KB-V1 cytotox 16.4µM*.
`COCCn1c(C2CCCCC2)nc2sc3ccccc3c(=O)c2c1=O` gave SW480 rereplic -1.2%, HT1080 IDH1KD tx 3.0%, MCF10A rereplic 6.8%, HT1080NT lethal inconclusive, KB-3-1 tox inactive and KB-V1 cytotox 4.11µM*.
Screening Oc1ccccc1C1SC(c2ccccc2O)SC(c2ccccc2O)S1 (stereo not given) returned SW480 rereplic inconclusive, HT1080 IDH1KD tx inconclusive, MCF10A rereplic 6.51µM*, HT1080NT lethal 14.6µM*, KB-3-1 tox inconclusive and KB-V1 cytotox inactive.
Screening CCOC(=O)Cn1nc(C)cc1NC(=O)c1cc(OC)c(OC)c(OC)c1 returned SW480 rereplic -2.0%, HT1080 IDH1KD tx -7.6%, MCF10A rereplic 23.1µM*, HT1080NT lethal -29.0%, KB-3-1 tox inactive and KB-V1 cytotox inactive.
Screening CCCCOc1ccc(/C(O)=C(\C#N)c2nc3ccccc3[nH]2)cc1 returned SW480 rereplic 3.0%, HT1080 IDH1KD tx 10.6%, MCF10A rereplic 0.7%, HT1080NT lethal 1.6%, KB-3-1 tox inactive and KB-V1 cytotox inactive.
Cn1c2c(c(=O)n(C)c1=O)C(C(F)(F)F)(C(F)(F)F)N=C(C1CCCCC1)N2 was read as SW480 rereplic -1.6%, HT1080 IDH1KD tx -19.6%, MCF10A rereplic inconclusive, HT1080NT lethal -27.1%, KB-3-1 tox inactive and KB-V1 cytotox inconclusive.
For N#Cc1cccc(S(=O)(=O)NCC(=O)OCC(=O)c2ccc[nH]2)c1 the results were SW480 rereplic -2.0%, HT1080 IDH1KD tx 7.2%, MCF10A rereplic -0.7%, HT1080NT lethal 0.0%, KB-3-1 tox inactive and KB-V1 cytotox inactive.
For O=C1c2cccc3c([N+](=O)[O-])ccc(c23)C(=O)N1O the results were SW480 rereplic inconclusive, HT1080 IDH1KD tx inconclusive, MCF10A rereplic 20.6µM*, HT1080NT lethal inconclusive, KB-3-1 tox inactive and KB-V1 cytotox inactive.
O=C(CCCc1nc2ccccc2s1)NCc1ccccc1 was read as SW480 rereplic -5.6%, HT1080 IDH1KD tx 13.1%, MCF10A rereplic 1.3%, HT1080NT lethal 5.4%, KB-3-1 tox inactive and KB-V1 cytotox 23.1µM*.
For CCCNS(=O)(=O)c1ccc(CCC(=O)Nc2cc(Cl)ccc2Oc2ccccc2)cc1 the results were SW480 rereplic 5.4%, HT1080 IDH1KD tx -19.3%, MCF10A rereplic 8.2µM*, HT1080NT lethal -10.0%, KB-3-1 tox inactive and KB-V1 cytotox 8.2µM*.
For CN(C)CCCNC(=O)C[C@H]1C[C@H](C(=O)N2CCCCC2)[C@@]2(CCc3ccccc3)c3[nH]c4cc(-c5ccco5)ccc4c3CCN2C1=O the results were SW480 rereplic 5.5%, HT1080 IDH1KD tx inconclusive, MCF10A rereplic inconclusive, HT1080NT lethal 25.9µM*, KB-3-1 tox inconclusive and KB-V1 cytotox inconclusive.
Screening CC1CCCCC12NC(=O)N(CC(=O)N1CCN(C(=O)c3cccs3)CC1)C2=O (stereo not given) returned SW480 rereplic -12.4%, HT1080 IDH1KD tx -2.5%, MCF10A rereplic -0.8%, HT1080NT lethal -2.2%, KB-3-1 tox inactive and KB-V1 cytotox inactive.
For Cc1ccc(N2C(=O)[C@@H]3[C@H](C2=O)C2CCCN2[C@@H]3C(=O)c2ccccc2)cc1 (stereo not given in full) the results were SW480 rereplic inconclusive, HT1080 IDH1KD tx inconclusive, MCF10A rereplic inconclusive, HT1080NT lethal inconclusive, KB-3-1 tox inactive and KB-V1 cytotox inactive.
CCN1C(=O)C2(Nc3ccccc3-c3nc4ccccc4n32)c2cc(OC)ccc21 (stereo not given) was read as SW480 rereplic 1.5%, HT1080 IDH1KD tx -4.8%, MCF10A rereplic 1.2%, HT1080NT lethal -8.5%, KB-3-1 tox inconclusive and KB-V1 cytotox 13µM*.
Screening CCOC(=O)c1[nH]ncc1CN1CCCC(C(=O)c2cccc3ccccc23)C1 (stereo not given) returned SW480 rereplic -8.8%, HT1080 IDH1KD tx -5.8%, MCF10A rereplic -6.0%, HT1080NT lethal -10.4%, KB-3-1 tox inactive and KB-V1 cytotox inconclusive.
Screening CCc1ccc(N=C2NC(=O)CS2)cc1 returned SW480 rereplic -1.1%, HT1080 IDH1KD tx 22.2%, MCF10A rereplic -0.7%, HT1080NT lethal 20.5%, KB-3-1 tox inactive and KB-V1 cytotox inconclusive.
Screening CCCn1c(=O)[nH]c2ccccc21 returned SW480 rereplic -6.5%, HT1080 IDH1KD tx 9.2%, MCF10A rereplic -1.5%, HT1080NT lethal 16.7%, KB-3-1 tox inactive and KB-V1 cytotox inactive.
Cc1ccc(C)c(S(=O)(=O)N2CCCCC2CCNC(=O)C(=O)NCc2ccncc2)c1 (stereo not given) was read as SW480 rereplic -2.2%, HT1080 IDH1KD tx -3.4%, MCF10A rereplic 9.1%, HT1080NT lethal 8.7%, KB-3-1 tox inconclusive and KB-V1 cytotox 2.31µM*.
Screening CN(C[C@@H](Cc1cccc2ccccc12)N(C[C@H](Cc1ccccc1)N(CCc1ccccc1)N=O)N=O)N=O returned SW480 rereplic -4.3%, HT1080 IDH1KD tx -4.0%, MCF10A rereplic -1.5%, HT1080NT lethal -9.1%, KB-3-1 tox inactive and KB-V1 cytotox inactive.
Screening COCCNC(=O)c1ccc(N2CCCCC2)c(NS(=O)(=O)c2ccc(C)cc2)c1 returned SW480 rereplic 0.0%, HT1080 IDH1KD tx -2.8%, MCF10A rereplic -4.6%, HT1080NT lethal 2.8%, KB-3-1 tox inactive and KB-V1 cytotox inconclusive.
`O=C(Nc1cc(S(=O)(=O)N2CCOCC2)ccc1N1CCCC1)c1cc(F)c(F)cc1Cl` gave SW480 rereplic -2.6%, HT1080 IDH1KD tx -0.2%, MCF10A rereplic -0.7%, HT1080NT lethal -7.3%, KB-3-1 tox inactive and KB-V1 cytotox 16.4µM*.

Assay outcomes deposited in PubChem BioAssay by National Center for Advancing Translational Sciences (NCATS).
